Measured values taken from PubChem BioAssay AID651661 (Broad Institute, 2012).
In all, about 350,000 compounds went through this assay and about 2,300 (0.66%) were called active. Only a selection was taken, and actives are over-represented in it overall. Values without a mark were called inactive.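 Rule for the calls: active = mean inhibition of at least 50% after viability correction, with every replicate also passing that limit; inconclusive = mean reaches 50% but only one of two replicates passes; inactive = the rest.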

Experiment: blockers of EWS/Fli transcriptional output – A673 cells, NR0B1 luciferase, luminescence, MLPCN library, primary screen (AID 651661);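 note: firefly luciferase signal divided by Alamar Blue viability fluorescence both relative to DMSO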
Settings: A673 NR0B1-luciferase reporter, viability-normalised; at 12.6 µM; active compounds read high
For CCCN1C[C@@H](C)[C@@H](OC)CN(C)C(=O)c2cc(NC(=O)C3CCC3)ccc2OC[C@H]1C, the inhibition was 4.62%. Work on Cc1cc(C)cc(NS(=O)(=O)Cc2ccccc2)c1 yielded an inhibition of -2.06%. Work on O=C(C1CCCC1)N1CC(=O)N2[C@H](C1)[C@@H](c1ccc(-c3ccccc3F)cc1)[C@@H]2CO yielded an inhibition of -3.17%. For COc1cccc(-c2ccc([C@H]3[C@H]4CN(C(=O)NC(C)C)CC(=O)N4[C@H]3CO)cc2)c1, the inhibition was 1.6%. Molecule O=C(C[C@H]1C=C[C@@H](NC(=O)NC2CCCCC2)[C@@H](CO)O1)NCc1ccc(Cl)cc1 has an inhibition of -5.17%. Work on CC(C)C(=O)Nc1ccc2c(c1)C(=O)N(C)[C@H]1CC[C@H](CC(=O)NCc3ccc(F)cc3)O[C@H]1CO2 yielded an inhibition of -4.82%. In the case of COc1ccc(-c2nc3c(s2)CCc2onc(-c4ccc(OC)cc4)c2-3)cc1, the inhibition is reported as 65.6% (active). CC(=O)N(C)C[C@@H]1Oc2ncc(C#Cc3ccc(F)cc3)cc2C(=O)N([C@H](C)CO)C[C@@H]1C gave an inhibition of -7.39%. O=C(Nc1ccc(F)cc1)c1ccc(S(=O)(=O)NCc2cccnc2)cc1 showed an inhibition of 14.9%. In the case of Oc1c(Cl)cc(Cl)c(Cl)c1Cc1c(O)c(Cl)cc(Cl)c1Cl, the inhibition is reported as 50.1% (active). With C[C@H](CO)N1C[C@H](C)[C@@H](CN(C)Cc2ccc(-c3ccccc3)cc2)Oc2ccc(NC(=O)CCCN(C)C)cc2CC1=O the inhibition was 4.89%. In the case of Cc1ccc(C(=O)Nc2nc3ccc(Cl)cc3s2)o1, the inhibition is reported as -92.8%. In the case of CN(c1ccc2nc3ccccc3c(=O)n2n1)C1CCCCC1, the inhibition is reported as 84.9% (active). In the case of COCC(=O)Nc1ccc2c(c1)C(=O)N(C)C[C@@H](OC)[C@@H](C)CN(CC1CCCCC1)[C@@H](C)CO2, the inhibition is reported as -0.183%. In the case of Clc1cccc(-c2nc(NCC3CCCO3)c3ccccc3n2)c1 (stereo not given), the inhibition is reported as 15.1%. With COCC#Cc1ccc(CC[C@H]2O[C@H]3CC[C@@H](CO)O[C@H]3C[C@H]2NC(=O)Nc2c(C)noc2C)cc1 the inhibition was -3.3%. In the case of Cc1cc(C)nc(S/C=C/C(=O)c2ccccc2)n1, the inhibition is reported as 50.2% (active). With C[C@H]1CN([C@@H](C)CO)C(=O)Cc2cc(NC(=O)C3CC3)ccc2O[C@H]1CN(C)S(=O)(=O)c1ccc(Cl)cc1 the inhibition was 52.2% (active). In the case of CN1c2ccc(-c3cccc(F)c3)cc2[C@H]2[C@H](CCN2C(=O)c2cccc(F)c2)[C@H]1CO, the inhibition is reported as -3.71%. In the case of CC(C)C(C)NC(=O)COc1nc2ccccc2nc1N(C)C1CCCCC1 (stereo not given), the inhibition is reported as 6.59%. Work on CCS(=O)(=O)Nc1ccc2c(c1)C(=O)N(C)[C@H]1CC[C@H](CC(=O)Nc3ccccc3)O[C@@H]1CO2 yielded an inhibition of -5.08%. For C=CCn1c(C)cc(C2=NNC(=NCC)SC2)c1C, the inhibition was 91.7% (active). For NC(=O)c1ccc(NC(=O)COC(=O)c2c3c(nc4ccccc24)/C(=C\c2ccc4c(c2)OCO4)CCC3)cc1, the inhibition was -2.89%. For COC(=O)C1=C(C)N(Cc2cccc(C(F)(F)F)c2)C(=NCc2ccccc2)NC1c1ccc(Cl)cc1 (stereo not given), the inhibition was 36.5%. In the case of COC(=O)C1=C(C)N(Cc2ccc(C(F)(F)F)cc2)C(=NCc2ccc(C(F)(F)F)cc2)NC1c1cccc(Cl)c1 (stereo not given), the inhibition is reported as 55.4% (active). C[C@@H]1CN([C@@H](C)CO)S(=O)(=O)c2ccc(C#Cc3cccnc3)cc2O[C@@H]1CN(C)C(=O)CN(C)C showed an inhibition of 12.9%. COc1ccc(NC(=O)C2(C)Cc3c(-c4ccc(C(N)=O)cc4)ccnc3O2)cc1 (stereo not given) gave an inhibition of 9.42%. With COc1cccc(NC(=O)N2CC[C@@H]3[C@@H](CO)N(C)c4ccc(-c5cccc(F)c5)cc4[C@@H]32)c1 the inhibition was -0.284%. Molecule CCNC(=O)C[C@@H]1CC[C@@H]2[C@@H](COc3ccc(NC(=O)Nc4ccccc4F)cc3C(=O)N2C)O1 has an inhibition of -3.28%. For C[C@@H]1CCCCO[C@@H](CN(C)C(=O)c2ccccc2)[C@H](C)CN([C@@H](C)CO)C(=O)c2cc(NS(=O)(=O)c3cn(C)cn3)ccc2O1, the inhibition was -5.15%. Work on COc1ccc(/C=C/C(=O)OCC(=O)NC2CCCCCC2)cc1OC yielded an inhibition of -1.04%. CCNC(=O)Nc1ccc2c(c1)C(=O)N(C)[C@H]1CC[C@@H](CC(=O)N[C@H](C)c3ccccc3)O[C@@H]1CO2 gave an inhibition of 0.627%. Cc1ccc(-c2nc3ccc(Cl)cn3c2Cc2ccccc2)cc1 showed an inhibition of -80.4%. CC1(C(=O)Nc2cccnc2)Cc2c(-c3ccccc3)ccnc2O1 (stereo not given) gave an inhibition of -3.3%. Cc1nc2ccccc2n1CC(=O)N/N=C/c1cccs1 gave an inhibition of 3.45%. CN(C)c1ccc2c(c1)[C@@H]1C[C@@H](CC(=O)NCc3ccccn3)O[C@H](CO)[C@@H]1O2 gave an inhibition of -4.51%. In the case of CCOC(=O)c1c(C)[nH]c(C(=O)OCC(=O)c2ccc(OC)cc2OC)c1C, the inhibition is reported as -15.3%. Work on O=C(C[C@H]1C[C@H]2c3cc(NC(=O)NC4CCCC4)ccc3O[C@H]2[C@H](CO)O1)NCCc1ccccc1 yielded an inhibition of -0.115%. For O=C(NC[C@H]1CC[C@H]2[C@H](CN2Cc2cccc(Cl)c2)O1)C1CC1, the inhibition was 5.25%. With CC(C)C#Cc1ccc([C@H]2[C@@H](C#N)N(C(=O)CN(C)C)[C@H]2CO)cc1 the inhibition was 2.38%. For Cc1ccc(S(=O)(=O)Nc2ccc3c(c2)C(=O)N([C@@H](C)CO)C[C@H](C)[C@@H](CN(C)CC2CC2)O3)cc1, the inhibition was -3.89%. Molecule COc1ccc2c3c(n(C)c2c1)[C@H](CO)N(CC1CCOCC1)CC31CCN(C(C)=O)CC1 has an inhibition of 0.574%. Molecule CC(OC(=O)c1ccc(Cl)cc1O)C(=O)NCCC1=CCCCC1 (stereo not given) has an inhibition of 1.44%. Work on C[C@H]1CCCCO[C@@H](CN(C)Cc2ccc(C(F)(F)F)cc2)[C@@H](C)CN([C@@H](C)CO)C(=O)c2cc(NC(=O)Nc3ccccc3)ccc2O1 yielded an inhibition of 19.3%. With C[C@H](CO)N1C[C@H](C)[C@H](CN(C)Cc2ccc(C(=O)Nc3ccccc3N)cc2)Oc2ccc(NS(C)(=O)=O)cc2C1=O the inhibition was 27%. COc1ccc(C#Cc2ccc([C@H]3[C@@H](CO)N4CCCCN(C(=O)Nc5ccccc5)C[C@H]34)cc2)cc1 showed an inhibition of 17.2%. COc1ccccc1S(=O)(=O)N[C@@H]1CC[C@H](CCn2cc(C3CCCC3)nn2)O[C@H]1CO gave an inhibition of -6.51%. With CC(C)NC(=O)N1C[C@@H]2[C@H](c3ccccc31)[C@@H](CO)N2Cc1ccc(Cl)cc1 the inhibition was 14.5%. With Cn1cnc(S(=O)(=O)N2CC[C@@H]3[C@H]2c2cc(C#Cc4cccc(F)c4)ccc2N[C@@H]3CO)c1 the inhibition was 0.925%. Cc1cc(-c2ccc(C)c(S(=O)(=O)Nc3ccc(S(N)(=O)=O)cc3)c2)on1 showed an inhibition of 5.81%. For COc1ccc(OC)c(Cc2cnc3nc(N)nc(N)c3c2C)c1, the inhibition was 62.9% (active). For C[C@H]1CN([C@@H](C)CO)C(=O)c2cccc(NC(=O)Nc3ccc(C(F)(F)F)cc3)c2O[C@H]1CN(C)C(=O)NC1CCCCC1, the inhibition was 56.1% (active). For Cc1nc(N=C(N)N)nc2c(C)cccc12, the inhibition was 34.9%. Work on CC(=O)Nc1ccc(S(=O)(=O)Nc2ccc(-c3ccc4nnc(C)n4n3)cc2)cc1 yielded an inhibition of 18.6%. Work on CC(C)CN(C[C@@H]1N[C@@H](CO)[C@H]1c1ccccc1)C(=O)CN(C)C yielded an inhibition of 4.89%. In the case of C(=N\Nc1ccc2ccccc2n1)/c1ccc2c(c1)OCO2, the inhibition is reported as 59.1% (active). Work on CC(C)(C)[S@](=O)N1Cc2cc(C(=O)N3CCCCC3)nc(-c3cccc(Br)c3)c2[C@@H]1CCO yielded an inhibition of 0.582%. In the case of COc1cccc(/C=C2\SC(=S)N(CCCC(=O)N3CCOCC3)C2=O)c1, the inhibition is reported as -15.9%. For CCCN1C[C@@H](C)[C@@H](OC)CN(C)C(=O)c2ccc(NC(=O)c3ccc(F)cc3)cc2OC[C@@H]1C, the inhibition was -2.15%. Work on CC(C)NC(=O)Nc1ccc2c(c1)C(=O)N([C@@H](C)CO)C[C@H](C)[C@H](CN(C)C(=O)c1ccccc1)OCCCC[C@@H](C)O2 yielded an inhibition of 5.19%.
